A short description of assay [1]: rapamycin-like changes in RPL19A-GFP expression – cell-based, S. cerevisiae, multiplex flow cytometry, primary screen (AID 1862; in the data active = percent of DMSO control GFP below about 86%;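 note: lower values mimic rapamycin by blocking the RPL19A rise seen in DMSO cells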). To be noted: S. cerevisiae RPL19A-GFP strain, flow cytometry fluorescence, 3 h; at 10 µM; stronger effect = lower value.
The nature of assay [2]: TOR pathway GLN3 branch reporter MEP2-GFP changes – S. cerevisiae, multiplex flow cytometry, primary screen (AID 1867;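 active = GFP response, as percent of the DMSO control, above the screen-wide mean plus 3 SD, about 139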;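 note: median GFP channel fluorescence of barcode-gated MEP2-GFP cells measured by flow cytometry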). Particulars: S. cerevisiae MEP2-GFP strain, 3 h, at 10 µM, stronger effect = higher value.
Assay [3] can be described thus: TOR pathway RTG branch CIT2 reporter changes – S. cerevisiae, GFP fusion, multiplex flow cytometry, primary screen (AID 1870;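 active = percent response above a set limit, the screen-wide mean plus 3 SD, cut at about 130% in these data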;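 note: barcoded CIT2-GFP strain pooled with four other GFP strains with rapamycin as positive control; median GFP fluorescence per well over plate mean of DMSO wells so 100% = DMSO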). Particulars: S. cerevisiae CIT2-GFP expression, 3 h, at 10 µM, stronger effect = higher value.
Assay [4] can be described thus: TOR pathway LAP4-GFP level changes – S. cerevisiae, multiplex flow cytometry, primary screen (AID 1873;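 active = GFP signal, as percent of the solvent control, above the screen mean plus 3 SD, about 149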). Particulars: S. cerevisiae LAP4-GFP expression, 3 h, at 10 µM, stronger effect = higher value.
Assay [5] in a line: yeast AGP1-GFP level changes, GLN3 branch – cell-based, multiplex flow cytometry, S. cerevisiae, primary screen (AID 1887;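 active = GFP signal above the screen-wide mean plus 3 SD, that is over about 124.5% of the solvent control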;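 note: AGP1-GFP fusion strain of S. cerevisiae within a five-strain barcoded multiplex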). To be noted: 3 h, at 10 µM, stronger effect = higher value.
The nature of assay [6]: reduced mouse 2C T cell binding to pMHC/ICAM-1 vesicles – MLPCN validation set, flow cytometry, LFA-1/ICAM-1 modulator project, pilot screen (AID 2523;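 active = response below a set limit, under 55% cells CD8-positive and vesicle-bound, and CD8 cells' 90th-percentile brightness under 279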;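 for vesicle binding response: mean PE anti-B7-1 fluorescence of CD8+ cells relative to row control; 100% = QL9-loaded vesicles with DMSO vehicle in the same plate row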). Particulars: 2C mouse CD8+ T cells, at 7 µM, stronger effect = lower value; double positive events: measured here: CD8+/vesicle+ event percentage.
Assay [7] deals with Integrin beta-1 (Homo sapiens) + Integrin alpha-4 (Homo sapiens) (UniProt P13612+P05556). Kind of assay: alpha4beta1 integrin LIBS antibody binding reduction – U937 cells, HUTS-21 mAb, flow cytometry, validation set, VLA-4 allosteric modulator project, pilot screen (AID 2674;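 active = inhibition above 50%, about 3 SD of the validation set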;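 note: antibody binding induced by the VLA-4 ligand LDV present at three times its Kd; 0% = LDV ligand with antibody and no compound and 100% = antibody without LDV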). Particulars: HUTS-21 LIBS mAb binding, at 6.7 µM, stronger effect = higher value.
Chain of Integrin beta-1 (Homo sapiens) + Integrin alpha-4 (Homo sapiens) (P05556 whole entry, looked up): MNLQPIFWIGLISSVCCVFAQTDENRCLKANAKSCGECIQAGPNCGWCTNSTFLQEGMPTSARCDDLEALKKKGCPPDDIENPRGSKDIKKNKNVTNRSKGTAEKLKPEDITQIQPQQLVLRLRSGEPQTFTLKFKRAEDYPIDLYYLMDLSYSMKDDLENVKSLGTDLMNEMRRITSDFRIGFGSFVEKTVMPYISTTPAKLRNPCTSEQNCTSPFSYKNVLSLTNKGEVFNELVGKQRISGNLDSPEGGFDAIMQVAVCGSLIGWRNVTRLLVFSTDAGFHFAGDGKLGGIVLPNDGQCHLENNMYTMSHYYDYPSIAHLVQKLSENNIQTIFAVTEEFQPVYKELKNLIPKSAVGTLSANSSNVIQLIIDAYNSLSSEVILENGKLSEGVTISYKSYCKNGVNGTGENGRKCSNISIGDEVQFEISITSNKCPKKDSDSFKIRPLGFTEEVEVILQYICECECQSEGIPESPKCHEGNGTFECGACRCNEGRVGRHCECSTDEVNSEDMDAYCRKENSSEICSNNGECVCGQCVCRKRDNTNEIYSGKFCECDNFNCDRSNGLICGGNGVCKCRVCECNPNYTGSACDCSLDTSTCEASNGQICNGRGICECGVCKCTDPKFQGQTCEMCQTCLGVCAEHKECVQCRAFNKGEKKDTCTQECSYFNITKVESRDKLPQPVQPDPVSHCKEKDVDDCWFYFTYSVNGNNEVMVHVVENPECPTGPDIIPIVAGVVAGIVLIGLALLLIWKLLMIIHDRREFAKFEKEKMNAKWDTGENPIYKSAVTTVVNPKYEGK
Chain of Integrin beta-1 (Homo sapiens) + Integrin alpha-4 (Homo sapiens) (P13612 whole entry, looked up): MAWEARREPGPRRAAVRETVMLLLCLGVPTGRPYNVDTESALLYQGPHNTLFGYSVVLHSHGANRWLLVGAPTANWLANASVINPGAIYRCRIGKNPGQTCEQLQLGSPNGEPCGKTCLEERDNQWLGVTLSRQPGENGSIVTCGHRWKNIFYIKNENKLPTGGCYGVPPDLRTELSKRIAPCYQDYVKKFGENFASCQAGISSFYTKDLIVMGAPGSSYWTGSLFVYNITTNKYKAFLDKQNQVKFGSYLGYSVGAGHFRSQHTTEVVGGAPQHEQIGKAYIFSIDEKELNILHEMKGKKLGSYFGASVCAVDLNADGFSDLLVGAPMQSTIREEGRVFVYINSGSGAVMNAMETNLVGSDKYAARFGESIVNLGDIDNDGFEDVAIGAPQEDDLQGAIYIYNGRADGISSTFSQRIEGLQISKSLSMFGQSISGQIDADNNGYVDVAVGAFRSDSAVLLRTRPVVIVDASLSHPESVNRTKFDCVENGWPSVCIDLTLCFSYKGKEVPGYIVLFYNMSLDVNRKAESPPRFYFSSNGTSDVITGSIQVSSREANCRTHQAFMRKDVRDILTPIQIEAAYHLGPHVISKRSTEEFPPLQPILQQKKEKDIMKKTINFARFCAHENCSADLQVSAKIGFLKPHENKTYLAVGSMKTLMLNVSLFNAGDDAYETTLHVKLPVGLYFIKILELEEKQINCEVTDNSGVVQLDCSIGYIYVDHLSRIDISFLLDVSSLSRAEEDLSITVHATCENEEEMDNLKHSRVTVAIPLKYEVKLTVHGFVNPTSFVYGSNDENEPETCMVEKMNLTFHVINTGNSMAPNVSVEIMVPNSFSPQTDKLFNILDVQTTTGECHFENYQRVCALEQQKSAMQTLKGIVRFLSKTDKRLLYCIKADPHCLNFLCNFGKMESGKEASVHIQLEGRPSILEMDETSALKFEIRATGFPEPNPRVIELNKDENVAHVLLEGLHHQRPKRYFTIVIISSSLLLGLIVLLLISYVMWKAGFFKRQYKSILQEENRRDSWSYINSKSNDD
The nature of assay [8]: calorie-restriction mimetic ROS inhibitors, yeast – validation compound set, pilot screen (AID 2706;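 active = superoxide response below 65% of plate, a cut near 3 SD across the whole screen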;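 note: yeast exposed to compound for one week at 30 degrees C before staining; 100% = mean of all compound wells on the same plate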). To be noted: S. cerevisiae aging, superoxide DHE fluorescence; at 10 µM; stronger effect = lower value.
For assay [9], the target named is Beta-adrenergic receptor kinase 1 (Homo sapiens) (UniProt P25098). Kind of assay: GRK2 binders displacing RNA aptamer, biochemical, validation, human GRK2, bead flow cytometry (AID 488806;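 active = aptamer binding inhibition above 30%, about 3 SD of noise from non-fluorescent compounds; inactive = inhibition at or below 30%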). Particulars: bead-bound GRK2, FAM-aptamer displacement, at 10 µM, stronger effect = higher value.
Chain of Beta-adrenergic receptor kinase 1 (Homo sapiens) (P25098 whole entry, looked up): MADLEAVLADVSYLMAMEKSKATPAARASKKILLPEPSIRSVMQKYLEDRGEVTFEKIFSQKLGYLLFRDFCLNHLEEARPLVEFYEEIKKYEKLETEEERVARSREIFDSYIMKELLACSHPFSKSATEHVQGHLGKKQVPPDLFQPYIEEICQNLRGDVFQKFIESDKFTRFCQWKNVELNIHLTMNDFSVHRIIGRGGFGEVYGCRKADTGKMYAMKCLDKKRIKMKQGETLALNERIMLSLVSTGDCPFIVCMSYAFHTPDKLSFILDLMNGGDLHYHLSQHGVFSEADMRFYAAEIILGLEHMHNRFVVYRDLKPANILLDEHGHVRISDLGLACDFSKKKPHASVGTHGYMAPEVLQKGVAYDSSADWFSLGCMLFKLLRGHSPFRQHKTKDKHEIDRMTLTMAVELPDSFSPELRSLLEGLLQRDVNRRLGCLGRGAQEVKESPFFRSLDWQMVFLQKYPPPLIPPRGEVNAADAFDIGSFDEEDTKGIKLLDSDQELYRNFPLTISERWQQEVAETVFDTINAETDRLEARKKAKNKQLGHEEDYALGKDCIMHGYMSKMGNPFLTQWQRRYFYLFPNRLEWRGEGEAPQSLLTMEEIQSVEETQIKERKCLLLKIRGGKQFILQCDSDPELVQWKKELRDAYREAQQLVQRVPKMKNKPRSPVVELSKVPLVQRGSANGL
For assay [10], the target named is Beta-2 adrenergic receptor (Homo sapiens) (UniProt P07550). Kind of assay: agonist-induced loss of surface beta2AR – cell-based, FAP fluorogen, flow cytometry, validation set, pilot screen (AID 504459;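 active = percent response above 42, roughly 3 SD of non-fluorescent test compounds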;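 note: agonist-driven loss of surface beta2AR via internalization measured by FAP dye flow cytometry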). To be noted: Am2.2-beta2AR cells, at 10 µM, stronger effect = higher value.
Chain of Beta-2 adrenergic receptor (Homo sapiens) (P07550 whole entry, looked up): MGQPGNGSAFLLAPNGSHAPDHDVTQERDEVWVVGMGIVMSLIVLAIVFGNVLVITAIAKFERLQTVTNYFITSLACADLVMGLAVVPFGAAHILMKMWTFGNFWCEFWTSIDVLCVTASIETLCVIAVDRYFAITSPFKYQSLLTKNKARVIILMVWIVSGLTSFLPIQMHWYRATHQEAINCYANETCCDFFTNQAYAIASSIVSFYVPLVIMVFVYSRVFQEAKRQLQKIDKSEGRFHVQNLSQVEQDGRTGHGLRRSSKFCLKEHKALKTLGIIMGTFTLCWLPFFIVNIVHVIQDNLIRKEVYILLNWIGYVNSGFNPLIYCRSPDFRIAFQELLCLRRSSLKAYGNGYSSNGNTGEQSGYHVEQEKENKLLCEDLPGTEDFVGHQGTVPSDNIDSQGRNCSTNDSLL
The target in assay [11] is AP-2 complex subunit beta (Homo sapiens) (UniProt P63010). Kind of assay: beta-arrestin/AP2 interaction blockers – biochemical, validation set, GST-AP2 beads, flow cytometry, pilot screen (AID 504541;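 active = inhibition above 54%, about 3 SD of non-fluorescent compounds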;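 note: AP2 carries R879A mutation and is captured from E. coli lysate; bead-bound FITC arrestin peptide fluorescence measuring arrestin peptide binding to AP2; 0% = DMSO wells and 100% = excess unlabeled arrestin peptide control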). Particulars: FITC arrestin peptide, at 10 µM, stronger effect = higher value.
Chain of AP-2 complex subunit beta (Homo sapiens) (P63010 whole entry, looked up, one chain of several): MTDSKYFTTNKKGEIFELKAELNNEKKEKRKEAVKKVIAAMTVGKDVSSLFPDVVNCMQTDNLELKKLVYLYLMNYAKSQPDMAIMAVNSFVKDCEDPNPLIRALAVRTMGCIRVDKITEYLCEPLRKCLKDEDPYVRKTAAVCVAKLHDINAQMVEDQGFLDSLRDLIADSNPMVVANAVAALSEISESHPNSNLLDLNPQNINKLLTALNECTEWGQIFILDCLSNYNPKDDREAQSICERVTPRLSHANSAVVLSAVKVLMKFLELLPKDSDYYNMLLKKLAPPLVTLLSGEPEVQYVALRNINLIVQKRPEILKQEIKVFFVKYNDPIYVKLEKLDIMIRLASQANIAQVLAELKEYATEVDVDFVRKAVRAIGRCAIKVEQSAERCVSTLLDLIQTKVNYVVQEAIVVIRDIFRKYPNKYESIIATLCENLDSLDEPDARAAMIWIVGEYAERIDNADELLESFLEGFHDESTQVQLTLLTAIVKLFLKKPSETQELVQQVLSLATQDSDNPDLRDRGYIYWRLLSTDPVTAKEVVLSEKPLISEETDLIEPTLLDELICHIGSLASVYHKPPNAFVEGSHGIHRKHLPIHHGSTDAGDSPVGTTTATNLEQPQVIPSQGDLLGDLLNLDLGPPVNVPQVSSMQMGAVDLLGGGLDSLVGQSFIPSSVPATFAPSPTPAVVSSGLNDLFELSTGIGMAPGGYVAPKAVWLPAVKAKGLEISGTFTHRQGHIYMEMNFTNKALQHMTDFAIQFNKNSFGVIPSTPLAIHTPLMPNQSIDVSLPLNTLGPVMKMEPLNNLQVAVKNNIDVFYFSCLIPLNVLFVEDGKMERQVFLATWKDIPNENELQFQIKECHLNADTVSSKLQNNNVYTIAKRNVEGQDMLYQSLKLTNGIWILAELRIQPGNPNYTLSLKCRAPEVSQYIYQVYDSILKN
The nature of assay [12]: cytosolic pH regulators acting via V-ATPase – S. cerevisiae, pHLuorin, HTS validation (AID 504600; in the data active = response above about 15%;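 note: plate controls were DMSO for no effect and reference compound for full effect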). To be noted: V-ATPase proton transport, at 10 µM, stronger effect = higher value.
Assay [13] deals with anti-desmoglein-3 scFv antibody binding to human DSG3. Kind of assay: blockers of pathogenic pemphigus antibody–desmoglein-3 binding – biochemical, validation compound set, bead-based, flow cytometry, pilot screen (AID 588368;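 active = binding below the plate cutoff, the plate median minus 3 SD, with a reading above zero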;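 note: signal is the median channel fluorescence of bead-bound GFP antibody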). Particulars: Protein G beads, DSG3-Fc, scFv-GFP binding, at 10 µM, stronger effect = lower value.
In assay [14] the test system is Botulinum neurotoxin type F light chain protease (Clostridium botulinum). Kind of assay: Clostridium botulinum type F light chain protease inhibitors, microsphere substrate cleavage, validation (AID 588459). To be noted: multiplex microsphere protease substrate cleavage assay, flow cytometry; at 10 µM; stronger effect = higher value.
Assay [15] addresses Botulinum neurotoxin type A (Clostridium botulinum) (UniProt P0DPI0). Kind of assay: BoNT/A light chain protease inhibitors, biochemical, multiplex microsphere flow cytometry, validation set (AID 588460). To be noted: at 10 µM, stronger effect = higher value.
Assay [16] has as its target Lethal factor (Bacillus anthracis) (UniProt P15917). Kind of assay: Bacillus anthracis lethal factor inhibition, microsphere flow cytometry protease assay, validation at 10 µM (AID 588461). Particulars: multiplex microsphere protease cleavage assay, stronger effect = higher value.
Assay [17] can be described thus: Nile Red efflux blockade in pump-expressing yeast – validation compound set, multiplex, phenotypic, pilot screen (AID 588506;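 active = efflux inhibition above 0.42, the validation set average plus 4 SD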;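 note: Nile Red retained in cells so higher fluorescence means more efflux inhibition; 0 = negative control wells and 1 = enniatin B 25 µM full block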). To be noted: S. cerevisiae pump-expressing triplex, Nile Red efflux flow cytometry; at 10 µM; stronger effect = higher value.
The target of assay [18] is ATP-binding cassette sub-family B member 6 (Homo sapiens) (UniProt Q9NP58). Put plainly: blockers of ABCB6-driven porphyrin uptake – K562-ABCB6 cells, flow cytometry, validation set, pilot screen (AID 588550;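 active = inhibition above the screen-wide mean plus 3 SD, about 51%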;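 note: 0% = DMSO wells and 100% = benzethonium chloride 70 µM positive control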). To be noted: K562-ABCB6 porphyrin accumulation, 1 h, at 10 µM, stronger effect = higher value.
Chain of ATP-binding cassette sub-family B member 6 (Homo sapiens) (Q9NP58 whole entry, looked up): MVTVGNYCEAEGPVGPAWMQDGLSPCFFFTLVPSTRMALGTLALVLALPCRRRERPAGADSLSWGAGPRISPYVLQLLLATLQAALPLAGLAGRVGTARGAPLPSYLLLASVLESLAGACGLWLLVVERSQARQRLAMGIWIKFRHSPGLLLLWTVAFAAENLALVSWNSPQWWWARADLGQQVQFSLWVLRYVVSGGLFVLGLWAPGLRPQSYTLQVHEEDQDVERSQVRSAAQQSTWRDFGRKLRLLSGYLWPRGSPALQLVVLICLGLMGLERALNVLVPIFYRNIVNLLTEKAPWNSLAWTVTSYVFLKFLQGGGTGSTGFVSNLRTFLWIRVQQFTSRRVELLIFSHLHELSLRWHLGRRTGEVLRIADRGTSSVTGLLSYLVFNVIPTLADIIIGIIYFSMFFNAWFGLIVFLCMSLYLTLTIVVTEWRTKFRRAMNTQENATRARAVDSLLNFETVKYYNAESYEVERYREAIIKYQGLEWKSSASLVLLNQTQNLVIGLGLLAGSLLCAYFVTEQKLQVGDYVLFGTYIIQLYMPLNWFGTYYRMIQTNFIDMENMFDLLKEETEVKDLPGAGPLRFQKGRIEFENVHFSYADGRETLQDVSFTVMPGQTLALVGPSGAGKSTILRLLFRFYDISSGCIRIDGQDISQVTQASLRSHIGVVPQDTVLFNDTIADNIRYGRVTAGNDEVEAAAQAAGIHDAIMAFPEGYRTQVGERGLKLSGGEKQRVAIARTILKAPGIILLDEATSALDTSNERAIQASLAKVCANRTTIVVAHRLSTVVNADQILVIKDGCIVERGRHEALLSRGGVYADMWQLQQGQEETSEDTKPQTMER
The nature of assay [19]: AML differentiation inducers, ER-HoxA9 marrow cells – cell-based, GFP/MAC1 double positive, flow cytometry, validation set, primary screen (AID 588685;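 active = differentiation response of at least 50%, scaled between solvent and reference control, from cells with both markers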;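 note: compound exposure lasts four days before antibody staining and flow analysis; 0% = DMSO wells and 100% = 5 µM fulvestrant positive control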). Particulars: stronger effect = higher value.

Records with an inconclusive call do not appear. Active and inactive are the calls of the source. Unless noted, the rule behind the calls is not given here.

Here are results for four compounds from PubChem BioAssay.

As for `O=Cc1cn(Cc2ccc(F)cc2)c2ccccc12`, the percent of DMSO control GFP in assay [1] is 97.8% (inactive). For the same compound, the GFP response vs DMSO is 113% (inactive) in [2] and 129% (inactive) in assay [4]. Also, in assay [3], the percent response of DMSO control was 90.1% (inactive). Besides, the GFP response, % of DMSO in [5] is 102% (inactive). The compound further displayed a double positive events in assay [6] of 60.5%. Further, in assay [6], the vesicle binding response was 173% (inactive). For the same compound, the inhibition in [7] is 2.3% (inactive); in assay [11], 49.4% (inactive); in assay [14], 8.3% (inactive); in assay [15] it was 3.1% (inactive); in assay [16] it was 3.2% (inactive); in assay [18], 2% (inactive). Moreover, the superoxide response (% of plate) in assay [8] is 99.1% (inactive). Besides, the aptamer binding inhibition in assay [9] was 1% (inactive). Further, the results for the response in assay [10] and in assay [12] were 14.3% (inactive) and -7.85% (inactive), respectively. The binding (% of control) in assay [13] was 97.2% (inactive). Moreover, in assay [17], the efflux inhibition (fraction of control) was 0.12 (inactive). For the same compound, the differentiation response in assay [19] was 93.6% (active).
`C=C1[C@@H](C)[C@H]2[C@H](Cc3ccccc3)NC(=O)[C@]23OC(=O)/C=C/[C@H](O)CCC[C@@H](C)C/C=C/[C@H]3[C@@H]1O`: the percent of DMSO control GFP in assay [1] was 106% (inactive). Further, the GFP response vs DMSO in [2] was 102% (inactive); in [4] it was 114% (inactive). In addition, in [3], the percent response of DMSO control is 106% (inactive). In assay [5], the GFP response, % of DMSO is 119% (inactive). This compound displayed a double positive events in assay [6] of 62.1%. The vesicle binding response in assay [6] is 205% (inactive). Further, the inhibition is -2.82% (inactive) in assay [7]; -4.43% (inactive) in [11]; 2% (inactive) in [14]; 0.4% (inactive) in assay [15]; -2.5% (inactive) in assay [16]; 7% (inactive) in assay [18]. For the same compound, in assay [8], the superoxide response (% of plate) was 102% (inactive). In addition, the aptamer binding inhibition in assay [9] is 4% (inactive). Moreover, the figures for the response in assay [10] and in assay [12] were 36.2% (inactive) and 0.39% (inactive), respectively. The binding (% of control) in assay [13] was 102% (inactive). Also, the efflux inhibition (fraction of control) in assay [17] is -0.21 (inactive). The differentiation response in assay [19] is -4% (inactive).
For `CC(C)CCC1(CN2CCCC2=O)C(=O)NC(=O)NC1=O`, in assay [1], the percent of DMSO control GFP is 95.4% (inactive). Besides, the results for the GFP response vs DMSO in assay [2] and in assay [4] were 105% (inactive) and 120% (inactive), respectively. Besides, in assay [3], the percent response of DMSO control was 86.3% (inactive). In addition, the GFP response, % of DMSO in assay [5] was 101% (inactive). In assay [6], this compound displayed a double positive events of 58.9%. Further, the vesicle binding response in assay [6] is 219% (inactive). Besides, the inhibition in assay [7] is 0.94% (inactive); in assay [11], -2.03% (inactive); in [14] it was 2.3% (inactive); in assay [15] it was 0.7% (inactive); in assay [16], -0.7% (inactive); in [18], 5% (inactive). The superoxide response (% of plate) in assay [8] is 97.2% (inactive). The aptamer binding inhibition in [9] was 1% (inactive). Further, the response was 5.39% (inactive) in assay [10] and -6.71% (inactive) in [12]. Further, the binding (% of control) in [13] was 98.4% (inactive). Also, the efflux inhibition (fraction of control) in assay [17] was 0.12 (inactive). Moreover, the differentiation response in assay [19] was 45.6% (inactive).
On to `COc1ccc(CN2CC3CC(C2)c2cccc(=O)n2C3)cc1OC` (stereo not given), for which, in assay [1], the percent of DMSO control GFP is 105% (inactive). Moreover, the GFP response vs DMSO was 101% (inactive) in assay [2] and 84.1% (inactive) in assay [4]. The percent response of DMSO control in [3] is 95.4% (inactive). Also, the GFP response, % of DMSO in assay [5] was 95.1% (inactive). In [6], this compound registered a double positive events of 60.2%. Besides, the vesicle binding response in [6] is 170% (inactive). Further, the inhibition in assay [7] is 14.1% (inactive); in [11], -0.56% (inactive); in assay [14], 1.7% (inactive); in assay [15] it was -1.2% (inactive); in assay [16] it was -0.8% (inactive); in assay [18], 8% (inactive). In assay [8], the superoxide response (% of plate) was 93% (inactive). For the same compound, the aptamer binding inhibition in assay [9] is 0% (inactive). In addition, the response in assay [10] is 2.8% (inactive); in [12], 1% (inactive). The binding (% of control) in assay [13] is 100% (inactive). In addition, in [17], the efflux inhibition (fraction of control) was 0.39 (inactive). Also, the differentiation response in assay [19] is 4.15% (inactive).
